Data from PubChem BioAssay (NCATS).
Inconclusive results are not listed. A number with no mark means an inactive call. Calls come from the whole dose curve; as a rule, active = well fitted inhibition curve with a large enough effect; inconclusive = small, poorly fitted or top-dose-only effect; inactive = flat fitted curve, though single readings scatter.

The compounds below were run on astro (assay: Drug repurposing screens with cells derived from glioblastoma tumor samples (AID 1345199; note: nearly all actives have a fitted effect of over 40% in size)). Conditions: viability, ATP luminescence, 48 h; series mostly up to 45.9 µM; activity, negative = cell killing: at the top concentration.
Method in brief: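 Four patient lines of CD133+ GBM neurospheres were screened at several concentrations; hits were retested in those lines plus three slower-growing GBM lines, using 48-hour treatment and ATP-based viability.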
% is set by controls: 0 for no effect and ±100 for the full control effect.

| SMILES | activity, negative = cell killing |
| --- | --- |
| CCN(CC)C(C)C(=O)c1ccccc1 (stereo unspecified) | -4.54% |
| CC(C)C(Br)C(=O)NC(N)=O (stereo unspecified) | -4.31% |
| CC(Cc1ccccc1)NCc1ccccc1Cl (stereo unspecified) | -9.9% |
| CC(C)NCC(O)c1ccc(N)c(C#N)c1 (stereo unspecified) | -23.6% |
| COc1ccc2[nH]cc(CCN(C(C)C)C(C)C)c2c1 | -12.2% [at 108 µM] |
| CN(C)C(=O)Oc1cc(OC(=O)N(C)C)cc(C(O)CNC(C)(C)C)c1 (stereo unspecified) | -14.1% [at 21.2 µM] |
| Oc1ccc([C@H]2CNCc3c2ccc(O)c3O)cc1O | -8.58% |
| CCOC(=O)NC(O)C(Cl)(Cl)Cl (stereo unspecified) | -5.01% |
| C[C@H]1CNCCc2ccc(Cl)cc21 | -12.5% |
| OC(O)C(Cl)(Cl)Cl | -11.3% |
| CCCCC1C(=O)NC(=O)N(C2CCCCC2)C1=O (stereo unspecified) | -13.3% |
